Results published in paper PMC4336329 (PLoS ONE, 2015).
Screen size: about 310,000 compounds; about 14,000 (4.5%) showed an effect of 50% or more. Effects have a minus sign here. Only a selection was taken, and strong results are over-represented in it overall.

molecular target: human ether-à-go-go-related gene (hERG) potassium channel (human, UniProt Q12809); assay: primary screen, population patch clamp on CHO cells stably expressing hERG; higher = less effect of the substance
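Note: peak tail current of the secondary pulse compared with the same well before compound.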

Chain of human ether-à-go-go-related gene (hERG) potassium channel (Q12809 whole entry, looked up): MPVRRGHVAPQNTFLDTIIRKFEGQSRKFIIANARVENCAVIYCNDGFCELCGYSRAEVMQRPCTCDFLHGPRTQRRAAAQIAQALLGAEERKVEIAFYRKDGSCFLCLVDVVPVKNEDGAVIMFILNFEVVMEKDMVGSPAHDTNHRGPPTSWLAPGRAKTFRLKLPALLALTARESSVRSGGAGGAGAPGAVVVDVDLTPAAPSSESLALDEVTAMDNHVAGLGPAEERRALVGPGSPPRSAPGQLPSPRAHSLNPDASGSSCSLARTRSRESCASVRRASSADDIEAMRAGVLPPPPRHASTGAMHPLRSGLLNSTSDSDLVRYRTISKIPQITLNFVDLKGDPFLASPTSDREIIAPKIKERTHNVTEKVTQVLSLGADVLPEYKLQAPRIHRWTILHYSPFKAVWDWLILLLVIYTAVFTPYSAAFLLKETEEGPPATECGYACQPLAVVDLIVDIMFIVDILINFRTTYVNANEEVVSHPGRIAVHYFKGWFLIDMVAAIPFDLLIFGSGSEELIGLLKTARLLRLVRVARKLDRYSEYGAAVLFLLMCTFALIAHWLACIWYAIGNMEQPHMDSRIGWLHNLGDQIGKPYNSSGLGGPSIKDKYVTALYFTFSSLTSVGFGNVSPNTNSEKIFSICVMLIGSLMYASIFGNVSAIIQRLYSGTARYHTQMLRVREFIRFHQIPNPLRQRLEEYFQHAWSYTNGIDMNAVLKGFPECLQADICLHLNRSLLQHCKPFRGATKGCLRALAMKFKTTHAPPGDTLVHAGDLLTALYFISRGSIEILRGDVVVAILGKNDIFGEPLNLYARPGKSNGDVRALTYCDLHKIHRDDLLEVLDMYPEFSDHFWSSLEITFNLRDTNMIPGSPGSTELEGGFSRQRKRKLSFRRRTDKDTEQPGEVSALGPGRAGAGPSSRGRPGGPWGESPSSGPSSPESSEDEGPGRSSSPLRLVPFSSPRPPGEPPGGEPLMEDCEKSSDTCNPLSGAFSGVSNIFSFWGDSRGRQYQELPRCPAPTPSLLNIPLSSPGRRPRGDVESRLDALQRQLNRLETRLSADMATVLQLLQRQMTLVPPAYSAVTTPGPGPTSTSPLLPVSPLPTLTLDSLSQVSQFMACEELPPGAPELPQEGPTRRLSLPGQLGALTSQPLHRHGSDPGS

Compound | hERG current change (%, negative = inhibition) at 10uM
Cc1nn(CCCC(=O)N2CCN(c3ccc(F)cc3)CC2)c(C)c1[N+](=O)[O-] | -62.1%
CN1CCC(N(C)C(=S)NC(=O)c2cc(-c3cccc(Br)c3)nc3ccccc23)CC1 | -15.3%
COc1cc(/C=N/NC(=O)c2ccoc2C)ccc1O | -3.54%
CCN1CCN(C(=O)c2nn(-c3ccccc3)c(=O)c3ccccc23)CC1 | -2.92%
Clc1ccc(OCCNCCc2ccccc2)cc1.O=C(O)C(=O)O | -73.7%
COc1cc2c(cc1OC)CN(C(=O)c1ccc(S(=O)(=O)N3CCCCCC3)cc1)CC2 | -27.3%
O=C(O)CSc1nnc(COc2cccc3ccccc23)n1Cc1ccccc1 | 21.3%
CCC1Oc2ccccc2N(CC(=O)NCCCN2CCCC2)C1=O (stereo not drawn) | 15.9%
CC(NC(=O)c1cc(S(=O)(=O)N2CCCC2)ccc1Cl)c1ccccn1 (stereo not drawn) | 18.1%
O=C(CN1CCN(C(=O)c2ccco2)CC1)Nc1ccc(Cl)c(C(F)(F)F)c1 | -67.1%
CN1CCC(=C(c2ccc(Cl)cc2)c2ccccn2)CC1.O=C([O-])/C=C\C(=O)[O-] | -40.5%
COC(=O)c1cc(S(=O)(=O)N2CCC(C)CC2)ccc1F | -18%
O=C(c1cccc(Cl)c1)N1CCC(=O)N(C(COCc2ccccc2)Cc2ccccc2)CC1 (stereo not drawn) | -51.9%
Cc1ccc2[nH]c(=O)c(CN(CCCN(C)C)C(=O)Nc3ccc(F)cc3)cc2c1 | -70.7%
COc1ccc(OC)c(NC(=S)NCc2cccnc2)c1 | 8.59%
Cn1c(=O)cc(OCC(=O)N2CCN(Cc3ccc4c(c3)OCO4)CC2)c2ccccc21 | -33.4%
O=c1[nH]c(CN2CCN(c3ccccc3)CC2)nc2ccccc12 | 1.55%
CCC(=O)N1N=C(c2cccs2)CC1c1ccc(C)cc1 (stereo not drawn) | 2.52%
O=C(COC(=O)CNS(=O)(=O)c1ccc(F)c(F)c1F)Nc1ccc(OC(F)F)cc1 | -65.2%
CN1CCN(C2Cc3cc(Cl)ccc3Sc3cc(F)ccc32)CC1.CS(=O)(=O)O (stereo not drawn) | -38.2%
COc1ccc(CCN2C(=O)N[C@@H](CCC(=O)O)C2=O)cc1 | 19%
C=CCNC(=O)CSc1n[nH]c(-c2cc(Cl)ccc2OC)n1 | 8.25%
O=C(Nc1ccccc1C(=O)N1CCCC1)c1cccc(S(=O)(=O)N2CCCCC2)c1 | -12.1%
CC(C)n1cnnc1SCC(=O)NCC(=O)Nc1ccc(F)cc1 | 11.2%

Compound | hERG current change (%, negative = inhibition) at 10uM
CCOc1cc(/C=N/NC(=O)CN2CCCCC2)ccc1O | -5.51%
Cc1ccc(N(CC(O)CN2CCCCC2)S(=O)(=O)c2ccccc2)cc1 (stereo not drawn) | -68%
O=C(CSc1nc2ccsc2c(=O)n1Cc1ccccc1)NCC1CCCO1 (stereo not drawn) | -25.7%
CC(C)Oc1ccc(S(=O)(=O)N2CCOCC2)cc1NC(=O)CC1OC(=O)c2ccccc21 (stereo not drawn) | -25%
Cc1c(CCC(=O)NCC(=O)NCC(=O)O)c(=O)oc2cc3oc4c(c3cc12)CCCC4 | 4.87%
Cc1ccc(S(=O)(=O)c2cnc3cc(C)nn3c2N)cc1 | 0.694%
Cc1cccc(-n2nnc(C(=O)NCc3ccccn3)c2N)c1 | 0.598%
Cl.NS(=O)(=O)c1ccc(CCNCc2ccccc2OCc2ccc(F)cc2)cc1 | -74.5%
O=C(NCc1ccccc1CN1CCCC1)c1cccc(N2CCCC2=O)c1 | -3.11%
O=C(CCC(=O)N1CCOc2ccccc21)NCCCN1CCCCC1 | 7%
Cc1ccc(CN2CCC(N3CCC(C(=O)NCC4CCCO4)CC3)CC2)o1 (stereo not drawn) | -4.02%
O=C(NCCCN1CCN(CCCNC(=O)c2ccccc2F)CC1)c1ccccc1F | -53%
CC1(C)Cc2c(C#N)c(NCCN3CCOCC3)nc(-c3ccccc3)c2CO1 | -17.1%
O=C(CCc1ccccc1)NCC(=O)N/N=C/c1ccc(O)cc1O | -8.41%
O=C(Nc1cccc(-c2cscn2)c1)C1CCN(Cc2ccc(CO)o2)CC1 | -3.02%
OCCC1CN(Cc2ccc3cc(Cl)ccc3n2)CCN1Cc1ccsc1 (stereo not drawn) | -65%
CCCn1nc(C(=O)NCc2ccc3c(c2)OCO3)c2ccccc2c1=O | 1.89%
CCNC(=O)C(=O)Nc1ccc([N+](=O)[O-])cc1 | 2.37%
O=C(CSc1nnc(Cc2ccccc2)o1)N1CCOCC1 | 0.161%
COc1cc(CNc2ccc3c(c2)CCC3)cc(OC)c1O | 12.2%
C/C(=N/NC(=O)CNC(=O)c1ccccc1)c1ccc(C)cc1 | -41.5%
COC(=O)c1cccc(-c2ccc(/C=N/N3C(=O)C4C5C=CC(C6CC56)C4C3=O)o2)c1 (stereo not drawn) | -8.32%
COc1cccc2sc(N(CCN(C)C)C(=O)/C=C/c3cccs3)nc12.Cl | -41.5%
NC(=O)c1ccc(NCc2ccco2)c([N+](=O)[O-])c1 | 6.16%

Compound | hERG current change (%, negative = inhibition) at 10uM
C=CS(=O)(=O)c1ccc(Oc2ccc(S(=O)(=O)C=C)cc2)cc1 | -64.3%
COc1ccc(-c2cc(=O)oc3cc(OCC(=O)NCc4ccccn4)ccc23)cc1 | -6.52%
O=C(Nc1cccnc1Cl)c1cc2ccccc2o1 | 6.92%
CCN(CC)CCCN1C(=O)CSC1c1ccc2c(c1)OCO2.Cl (stereo not drawn) | -39.2%
CC(C)n1c(SCC(=O)Nc2nc3c(s2)CCCC3)nc2c1c(=O)n(C)c(=O)n2C | -59.2%
O=C(Cc1ccc(Cl)cc1)c1c[nH]c(C(=O)NCc2cccnc2)c1 | -0.756%
Cc1ccc(Cl)cc1NC(=O)CNCC(c1ccccc1)N(C)C.O=C(O)C(=O)O (stereo not drawn) | -30.3%
C=CCc1cccc2cc(C(=O)N3CCN(c4ccccn4)CC3)c(=O)oc12 | -38.9%
CC(C)(C)c1ccc(C(=O)C2CCCN(C(=O)C3CCOCC3)C2)cc1 (stereo not drawn) | -7.14%
COc1cc(Br)c(CC(=O)NC2CC2)cc1OC | 17.8%
O=C(Cn1ccc([N+](=O)[O-])n1)N1CCc2ccccc21 | -2.32%
COCC(=O)Nc1cc(=O)n(C)c(=O)n1C | 4.94%
COc1cc(CCC(=O)OCC(=O)Nc2ccc(Br)cc2F)cc(OC)c1OC | -11.6%
O=C(COC(=O)CC1Sc2ccccc2NC1=O)NCc1ccccc1 (stereo not drawn) | -21.4%
Cc1c(C)c2ccc(OCC(=O)Nc3cccnc3)c(C)c2oc1=O | 3.99%
COc1ccccc1N(C)S(=O)(=O)c1ccc(C(=O)Nc2nccs2)cc1 | -30.5%
O=C(Nc1nc2ccccc2n1CCN1CCCCC1)c1ccc(Cl)cc1 | -13.2%
S=C(NC1CCCCC1)N(CCc1nc2ccccc2[nH]1)C1CCCC1 | 4.83%
CCC(NC(=O)C1CCC1)c1ccccc1 (stereo not drawn) | 12.6%
CC(=O)N[C@@H](C)C(=O)N1CCC(n2nccc2NC(=O)CCCc2ccccc2)CC1 | -2.4%
CCOC(=O)c1cc(NC(=O)CNCC(c2ccccc2)N(C)C)cc(C(=O)OCC)c1.O=C(O)C(=O)O (stereo not drawn) | -57.7%
CCn1c2nc(SCCN3CCOCC3)nnc2c2cc(C)cc(C)c21 | -95.3%
COC(=O)C1=C(C)N(c2ccc(C)c(C)c2)/C(=C/c2cccs2)C1=O | -17.7%
CCC(C)N1C(=O)c2ccccc2C1C(=O)NC1CCCCCC1 (stereo not drawn) | 4.45%

Compound | hERG current change (%, negative = inhibition) at 10uM
COc1ccc(Nc2nc(-c3sc(N)nc3C)cs2)cc1 | 8.32%
COCCCn1c(SCC(=O)NC2CCCC2)nnc1-c1ccco1 | 9.39%
CCOc1cc(NC2CS(=O)(=O)CC2O)c(OCC)cc1NC(=O)c1ccccc1 (stereo not drawn) | 5.95%
CCCCOc1[nH]c2nc(-c3ccco3)n(Cc3ccco3)c(=N)c2c1C#N | -69.1%
CCOC(=O)N1CCN(Cc2nnc(-c3ccccc3Cl)o2)CC1.Cl | 11.4%
O=C(CSc1nnc(Cc2ccccc2)o1)Nc1ccc2c(c1)OCO2 | 10.5%
Cc1ccc(S(=O)(=O)N2CCN(C(=O)c3ccc([N+](=O)[O-])cc3)C2)cc1 | -60%
N/C(=N\OC(=O)CC1CCCCC1)c1cccc([N+](=O)[O-])c1 | -6.21%
COc1ccc(CNC(=O)c2ccc(NS(=O)(=O)c3ccc4[nH]c(=O)[nH]c4c3)cc2)cc1OC | 13.3%
Cc1[nH]c2ccccc2c1C(=O)/C=C/c1ccccc1 | 8.96%
Cn1c(N2CCN(C(c3ccccc3)c3ccccc3)CC2)nc2ccccc21 | -51.7%
Cc1ccsc1C(=O)N1CCCC(CCC(=O)NCc2ccccc2F)C1 (stereo not drawn) | -7.46%
COc1cccc(NC(=O)C2CCN(Cc3cnn(-c4ccccc4)c3-n3cccc3)CC2)c1 | -45.5%
O=C(NCc1cn2ccsc2n1)c1c(F)cccc1Cl | 7.32%
C=CCNC(=O)C(=O)Nc1ccc2c(c1)N(S(=O)(=O)c1cccs1)CCC2 | -14.7%
CCC(=O)N(CCc1ccccc1C)Cc1cc2ccc(C)cc2[nH]c1=O | 9.02%
O=C(COc1ccc2c3c(c(=O)oc2c1)CCC3)NC1CCN(Cc2ccccc2)CC1 | -24.9%
CCOC(=O)c1c(-c2ccccc2)oc2ccc(O)c(CN3CCCC3)c12 | -64.3%
COc1ccc(Cn2c(C)c(C)c(C#N)c2NC(=O)Nc2ccc(F)cc2)cc1 | -3.49%
CCc1nc(NCCCN2CCOCC2)c2oc3ccccc3c2n1 | -26.6%
CCOC(=O)c1cnc2ccc(C)cc2c1Sc1ccccc1C(=O)OC | -2.26%
